Sampled rows, rich in hits. Any-hit rate of the full collection: about 0.55%.
GRP78 ERSR act: ER stress response induction in glioma | U87-MG GRP78 promoter luciferase reporter, 16 h | hit rate 0.02% among 420,000 | Potency, µM, for inactives: at the highest dose activation, usual class: activators; further: potency means the concentration at half of the fitted maximal effect; series mostly up to about 76 µM; % of control where 0% means no effect; nearly all actives have a fitted effect of over 35% in size
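ERSR induction read as luciferase luminescence (Bright-Glo, 10 min at room temperature) in stably transfected human U87-MG glioma cells exposed to compounds for 16 h, using GRP78 as sensor.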
LDHA inh: LDHA (human) enzyme inhibition; hit rate 0.15% among 480,000; activity change, % (values are at about 110 or 230 µM); purified LDHA, NADH/diaphorase-resazurin fluorescence; stronger effect = lower value; P00338; AID 1347041; in the data active means activity change below about -30%;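 further: plate controls were DMSO wells for no effect and wells without enzyme for full effect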
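Enzyme activity of human lactate dehydrogenase 5 (2 nM; 0.06 mM NADH, 0.2 mM pyruvate, 5 min, RT) is measured via a resazurin/diaphorase fluorescence readout of residual NADH.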
TCR act: T cell receptor activation | primary human leukocytes, anti-CD3, IL-2 HTRF, 48 h | Potency, µM (series often up to 9.22 µM), for inactives: at the top dose activation of IL-2 secretion, usual class: activators | 330,000 tested, under 10 active; further: % of control where 0% means no effect
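Using a-CD3 beads without co-stimulation, primary human leukocytes were exposed to compounds for 48 hr. An HTRF IL-2 kit measured the cytokine, with europium-to-d2 energy transfer producing emission at 665nm upon 320nm excitation.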
Akt phos inh: inhibitors of Akt phosphorylation. Neuro2A IGF-stimulated pAkt S473 HTRF, 20 min; stronger effect = lower value. activity change, % for hits at 50 µM. hit rate 0.32% among 360,000. AID 651550; in the data active means activity change below about -80%; further: on the % scale 0 is the no-effect control and ±100 the full control effect
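Single-point screen (50 µM final compound) in Neuro2A cells stimulated 20 min with 6 nM IGF at 37 deg C. After lysis, Ser473-phosphorylated Akt read by HTRF (ex 330 nm, em 615/665 nm) as the 665/615 ratio.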
RGS4 inh: blocks human RGS4-accelerated GTP hydrolysis; hit rate 0.039% among 390,000; P49798; Transcreener GDP fluorescence polarization, RGS4-accelerated GTP hydrolysis; Potency, µM (highest dose often 114 µM), inactives show at the highest dose activity change, negative = inhibition, usual class: inhibitors; further: potency means the concentration at half of the fitted maximal effect; on the % scale 0 is the no-effect control and ±100 the full control effect; nearly all actives have a fitted effect of over 75% in size
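MLSMR compounds (23 nl, pin-transferred) preincubated 10 min at room temperature with a 500nM (2x) first reagent, then RGS4 at 900nM (2x) plus Transcreener GDP mix added; fluorescence polarization (620/688 nm) read before and after 90 min at 30 °C.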
TSHR antagonist: human thyrotropin receptor antagonism; TSHR-expressing cells, TSH-stimulated cAMP HTRF, 2 h; stronger effect = lower value; AID 504810; activity change, negative = inhibition, % at 11.5 µM; hit rate 0.2% among 330,000;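 active means activity change below a set negative limit, meaning inhibition stronger than a set level, cut at about -70% in these data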; further: on the % scale 0 is the no-effect control and ±100 the full control effect
Target sequence (P16473 whole entry, looked up): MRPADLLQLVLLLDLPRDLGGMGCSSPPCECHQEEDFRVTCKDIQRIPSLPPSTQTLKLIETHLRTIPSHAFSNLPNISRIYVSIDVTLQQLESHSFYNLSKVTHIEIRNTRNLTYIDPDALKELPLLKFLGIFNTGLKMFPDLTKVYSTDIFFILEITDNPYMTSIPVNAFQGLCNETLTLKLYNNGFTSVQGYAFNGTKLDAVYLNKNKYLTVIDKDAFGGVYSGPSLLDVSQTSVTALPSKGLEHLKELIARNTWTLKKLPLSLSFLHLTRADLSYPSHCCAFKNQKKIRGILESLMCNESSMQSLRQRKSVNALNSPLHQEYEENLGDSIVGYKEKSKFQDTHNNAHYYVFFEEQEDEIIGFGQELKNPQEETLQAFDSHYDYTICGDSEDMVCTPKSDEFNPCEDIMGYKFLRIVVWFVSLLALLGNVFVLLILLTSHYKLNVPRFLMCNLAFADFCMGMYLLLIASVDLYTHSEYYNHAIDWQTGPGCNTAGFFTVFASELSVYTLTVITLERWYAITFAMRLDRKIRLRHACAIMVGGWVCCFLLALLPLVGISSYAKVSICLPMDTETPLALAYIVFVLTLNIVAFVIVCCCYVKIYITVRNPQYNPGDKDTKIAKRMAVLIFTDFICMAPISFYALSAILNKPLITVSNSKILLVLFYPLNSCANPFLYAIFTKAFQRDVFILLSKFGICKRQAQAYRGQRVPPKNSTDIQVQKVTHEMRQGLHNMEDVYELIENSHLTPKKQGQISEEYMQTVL
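TSHR-expressing cells were treated with compounds, then stimulated with TSH at EC80 (4nM final) for 2 hours at 37 deg C. Cellular cAMP was measured by HTRF competition between lysate cAMP and cAMP-d2 for a cryptate-labelled anti-cAMP antibody.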
Active calls of the source: *; ! = not active in a repeat; [ ] = dose if it differs, or a comment. Unless noted, the call rests on the fitted dose curve; in most records, active means well fitted curve in the direction sought with a large enough effect; inconclusive means small, poorly fitted or top-dose-only effect, or another doubt; inactive means no such curve, though single readings can be large; an effect the other way counts as inactive or inconclusive.

What do the screens show for `CC/C(=N\n1nnnc1Nc1ccccc1)c1ccccc1`?
GRP78 ERSR act: -0.9%; LDHA inh: -2.5; TCR act: 1.5%[46.1 µM]; Akt phos inh: -113.2%*; RGS4 inh: 10.2%; TSHR antagonist: -19.7

Results for CCN1CCN(CC(=O)N/N=C/c2cc(Br)cs2)CC1 ?
GRP78 ERSR act: -4.0%; LDHA inh: -30.2*; Akt phos inh: inactive; RGS4 inh: 6.5%; TSHR antagonist: 4.5

What do the screens show for `O=C(Nc1nccs1)c1cccc(S(=O)(=O)N2CCOCC2)c1`?
GRP78 ERSR act: -0.3%; LDHA inh: -4.2; TCR act: -0.8%; Akt phos inh: -114.0%*; RGS4 inh: -13.3%; TSHR antagonist: -0.9

Results for Cc1nn(CCCC(=O)Nc2cc(Oc3ccccc3)cc([N+](=O)[O-])c2)c(C)c1[N+](=O)[O-] ?
GRP78 ERSR act: -2.4%; LDHA inh: -6.6; TCR act: -0.9%[46.1 µM]; Akt phos inh: inactive; RGS4 inh: 28.6%; TSHR antagonist: -41.9

Results for CC(=O)c1c(C)[nH]c(C(=O)OCC(=O)Nc2ccc(C)cc2[N+](=O)[O-])c1C ?
GRP78 ERSR act: -3.9%; LDHA inh: -0.4; TCR act: -2.7%[46.1 µM]; Akt phos inh: inactive; RGS4 inh: 27.5%; TSHR antagonist: -25.4

How did Cc1ccc2c(CN3CCN(Cc4ccccc4)CC3)cc(=O)oc2c1 do in these assays?
GRP78 ERSR act: -3.2%; LDHA inh: -2.8; TCR act: 2.9%; Akt phos inh: inactive; RGS4 inh: 2.4%; TSHR antagonist: 2.3

How did CCOc1ccc2[nH]cc(S(=O)(=O)c3ccc(Cl)cc3)c(=O)c2c1 do in these assays?
GRP78 ERSR act: -1.2%; LDHA inh: -44.2*; TCR act: 1.7%; Akt phos inh: inactive; RGS4 inh: -4.5%; TSHR antagonist: -11.8

How did CC(C)(C)NC(=O)C(=O)NNC(=O)c1cccc(Br)c1 do in these assays?
GRP78 ERSR act: 2.5%; LDHA inh: -0.2; TCR act: 4.6%; Akt phos inh: inactive; RGS4 inh: -13.8%; TSHR antagonist: -78.7*

What do the screens show for `COc1cc(/C=C2/SC(=S)NC2=O)ccc1OS(=O)(=O)c1ccc(C)cc1`?
GRP78 ERSR act: -5.7%; LDHA inh: -34.3*; TCR act: 5.6%[46.1 µM]; Akt phos inh: inactive; RGS4 inh: inconclusive; TSHR antagonist: inconclusive

How did Cc1ccc2nc(-c3ccc(NC(=O)CN(c4ccccc4C)S(C)(=O)=O)cc3)sc2c1 do in these assays?
GRP78 ERSR act: -2.7%; LDHA inh: -5.2; TCR act: 6.0%; Akt phos inh: -107.3%*; RGS4 inh: -3.2%; TSHR antagonist: -3.8

How did O=C(CCNc1ccc(Cl)cc1)c1cccs1 do in these assays?
GRP78 ERSR act: 8.2%; LDHA inh: -3.0; TCR act: -1.2%[46.1 µM]; Akt phos inh: inactive; RGS4 inh: -19.5%; TSHR antagonist: -20.0

How did Cc1cc(C)c2[nH]c(=O)c(CN(Cc3nnnn3C3CCCC3)C3CCCCC3)cc2c1 do in these assays?
GRP78 ERSR act: -3.2%; LDHA inh: -3.6; TCR act: -1.4%; Akt phos inh: inactive; RGS4 inh: 7.5%; TSHR antagonist: 9.8

What do the screens show for `CCOc1cc(N2CCOCC2)c(OCC)cc1NC(=O)c1cccc(S(=O)(=O)N2CCOCC2)c1`?
GRP78 ERSR act: -0.2%; LDHA inh: 14.1; TCR act: 2.2%; Akt phos inh: inactive; RGS4 inh: 3.7%; TSHR antagonist: -88.5*

Results for O=S(Cc1cc(Sc2ccccc2)nc(-c2ccccc2)n1)c1ccccc1 (stereo not given) ?
GRP78 ERSR act: -4.1%; LDHA inh: -1.0; TCR act: -0.4%; Akt phos inh: inactive; RGS4 inh: 20.1%; TSHR antagonist: -3.0

How did CC(=O)c1c(C)[nH]c(C(=O)CSc2nc3ccccc3n2C)c1C do in these assays?
GRP78 ERSR act: -3.1%; LDHA inh: -3.2; TCR act: -3.5%; Akt phos inh: -85.0%*; RGS4 inh: -9.2%; TSHR antagonist: -10.3

What do the screens show for `C=CCn1c(SCC(=C)C)nc2c1c(=O)[nH]c(=O)n2C`?
GRP78 ERSR act: -1.1%; LDHA inh: -3.7; TCR act: 0.1%; Akt phos inh: inactive; RGS4 inh: -44.1%; TSHR antagonist: -5.7

How did O=C(Nc1ccccc1C(F)(F)F)c1cc(=S)[nH]c2ccccc12 do in these assays?
LDHA inh: -14.6

How did C=CCn1c(-c2csc(-c3ccc(Cl)cc3)n2)n[nH]c1=S do in these assays?
GRP78 ERSR act: -1.9%; LDHA inh: -3.5; TCR act: 2.1%; Akt phos inh: inactive; RGS4 inh: inconclusive; TSHR antagonist: 3.5

How did Cc1ccc(NS(=O)(=O)c2ccc(N/N=C/c3cc(C)[nH]c3C)c([N+](=O)[O-])c2)c(C)c1 do in these assays?
LDHA inh: -0.5

What do the screens show for `Cc1cccc2cc(CN(Cc3nnnn3C3CCCCC3)C3CCCC3)c3nnnn3c12`?
GRP78 ERSR act: -3.0%; LDHA inh: -1.5; TCR act: 5.4%[46.1 µM]; Akt phos inh: -115.8%*; RGS4 inh: -10.9%; TSHR antagonist: -13.3

Results for CCN(CC)S(=O)(=O)c1ccc(NC(=O)C2COc3ccccc3O2)cc1 (stereo not given) ?
GRP78 ERSR act: 4.3%; LDHA inh: -9.8; TCR act: 3.3%; Akt phos inh: -120.6%*; RGS4 inh: 8.1%; TSHR antagonist: 9.1

How did CCN(CC)CCCNc1oc(/C=C/c2cccs2)nc1C#N do in these assays?
LDHA inh: -3.8

How did CC(C)Cn1c(-c2ccccc2F)n[nH]c1=S do in these assays?
GRP78 ERSR act: -3.8%; LDHA inh: -4.2; TCR act: -0.3%; Akt phos inh: inactive; RGS4 inh: -21.2%; TSHR antagonist: -21.6

Results for CC(C)c1ccc(N2C(=O)[C@@H]3Cc4ccccc4CN3C2=O)cc1 ?
GRP78 ERSR act: -2.1%; LDHA inh: 6.6; TCR act: -1.9%; Akt phos inh: -108.3%*; RGS4 inh: -39.5%; TSHR antagonist: -1.1

How did Oc1cc2cc(CCN3CCN(c4nsc5ccccc45)CC3)c(Cl)cc2[nH]1 do in these assays?
GRP78 ERSR act: -5.7%

How did COc1cc(OC)c(OC)cc1/C=C/C(=O)c1sc(-c2ccc(O)cc2)nc1C do in these assays?
LDHA inh: 49.2

What do the screens show for `COc1cccc(C2C3=C(CC(C)(C)CC3=O)Nc3cc4c(cc32)OCO4)c1OC` (stereo not given)?
LDHA inh: 0.0

Results for COc1cc(/C=C2\SC(=S)NC2=O)ccc1OS(=O)(=O)c1ccccc1 ?
TCR act: 2.3%[46.1 µM]; TSHR antagonist: -74.2*

Results for Cn1c(SCc2csc(-c3ccc4c(c3)OCO4)n2)nnc1C1CCCCC1 ?
LDHA inh: -2.4

How did Cc1ccc(NC(=O)Cn2c(=O)n(CCCCC(=O)NCc3ccco3)c(=O)c3ccccc32)cc1 do in these assays?
GRP78 ERSR act: -4.2%; LDHA inh: -5.1; TCR act: -4.9%; Akt phos inh: -113.1%*; RGS4 inh: 9.8%; TSHR antagonist: -8.5

What do the screens show for `COc1ccc(-c2nc3c(c(SCC(=O)N4CCOCC4)n2)Cc2c(CO)cnc(C)c2O3)cc1`?
GRP78 ERSR act: -2.5%; LDHA inh: -2.9; TCR act: 1.2%; Akt phos inh: inactive; RGS4 inh: -32.6%; TSHR antagonist: -134.7*

How did O=C1NC(c2ccccc2Cl)Nc2ccccc21 (stereo not given) do in these assays?
GRP78 ERSR act: -5.0%; LDHA inh: 0.4; TCR act: 7.2%; Akt phos inh: -111.2%*; RGS4 inh: 9.6%; TSHR antagonist: -5.3
